Measured values: PubChem BioAssay AID1851 (National Center for Advancing Translational Sciences (NCATS), 2009)
Several values for one entry are separate records, joined by “and”; a condition that tells them apart may be missing. Equal entries are not always repeated. The whole screen tested about 16,000 compounds, of which about 5,700 (36%) were called active. Another 24% or so got no clear call; they are omitted. This is one part of the list. Values without a mark were called inactive. The call rests on the fitted dose curve; in most records, active means well fitted curve in the direction sought with a large enough effect; inconclusive means small, poorly fitted or top-dose-only effect, or effect the other way; inactive means no such curve, though single readings can be large or run the other way.

These compounds were tested against Cytochrome P450 1A2 (Homo sapiens) (UniProt P05177) (assay: Cytochrome panel assay with activity outcomes). Details: recombinant CYP, pro-luciferin dealkylation, luminescence, p450-cyp1a2; series mostly up to 57.1 µM; activity, negative = inhibition: at the top concentration.
Chain of Cytochrome P450 1A2 (Homo sapiens) (P05177 whole entry, looked up): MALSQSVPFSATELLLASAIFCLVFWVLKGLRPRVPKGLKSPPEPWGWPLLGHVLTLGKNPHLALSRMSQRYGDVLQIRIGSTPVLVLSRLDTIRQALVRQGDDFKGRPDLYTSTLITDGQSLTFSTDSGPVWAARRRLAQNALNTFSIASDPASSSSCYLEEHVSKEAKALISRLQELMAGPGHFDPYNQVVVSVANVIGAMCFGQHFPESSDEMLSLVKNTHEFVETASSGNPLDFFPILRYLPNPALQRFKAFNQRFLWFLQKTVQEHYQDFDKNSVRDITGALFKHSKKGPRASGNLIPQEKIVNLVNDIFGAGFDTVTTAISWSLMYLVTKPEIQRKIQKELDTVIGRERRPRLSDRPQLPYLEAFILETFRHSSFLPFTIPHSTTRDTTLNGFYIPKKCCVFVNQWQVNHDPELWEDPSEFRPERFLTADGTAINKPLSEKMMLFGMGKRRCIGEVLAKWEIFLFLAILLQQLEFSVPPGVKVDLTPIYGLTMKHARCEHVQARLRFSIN
On the % scale 0 is the no-effect control and ±100 the full control effect.

Row | Compound | activity, negative = inhibition | AC50
1 | CCC1C(=O)N=C(SCC(=O)Nc2ccc(C(=O)OC)cc2)NC1=O (configuration not stated) |  | 15.8 µM (active)
2 | CCOc1cc(/C=N/NC(=O)c2cc(C)[nH]n2)ccc1OC(=O)c1ccc([N+](=O)[O-])cc1 | 27.9% | 
3 | COc1ccc(S(=O)(=O)N2CCC[C@H]2C(=O)NC2=NCCS2)cc1 | -24.4% | 
4 | Clc1ccc(-c2nnc(-c3cccc4ccccc34)o2)cc1Cl |  | 2 µM (active)
5 | CC1=C(CC(=O)O)c2cc(F)ccc2/C1=C\c1ccc(S(C)(=O)=O)cc1 |  | 12.6 µM (active)
6 | CO/N=C\[C@@H](NS(=O)(=O)c1ccc(C)cc1)[C@H](C)/C=C\CC(=O)OC | -9.25% [at 11.4 µM] | 
7 | O=c1[nH]c(=S)[nH]nc1Cc1ccccc1 | -3.25% | 
8 | CN(CCc1ccc(Cl)c(Cl)c1)CCN1CCCCCC1 |  | 31.6 µM (active)
9 | CC1CCCC(NC(=O)CCn2c(=O)oc3ccccc32)C1C (configuration not stated) | -15.5% | 
10 | CCOC(=O)c1c(-c2ccccc2)csc1NC(=O)c1cccc(N2C(=O)CCC2=O)c1 |  | 8.91 µM (active)
11 | Cc1ccc(-c2ccc(=O)n(CC(=O)NCCN(C)C)n2)cc1 | -2.76% | 
12 | CCOCCCNC(=O)CCS(=O)(=O)Cc1ccc(C)cc1 | -7.44% | 
13 | CC(=O)NCCNc1ncncc1-c1ccccc1CN(C)C |  | 25.1 µM (active)
14 | Cc1ccc(S(=O)(=O)N[C@H](C(=O)O)C(C)C)cc1 | -11% [at 11.4 µM] | 
15 | CCn1c(C)nc2c1C(=O)c1ccccc1C2=O |  | 0.447 µM (active)
16 | CNC(=O)CCc1nc(-c2ccc(C(C)(C)C)cc2)no1 |  | 6.31 µM (active)
17 | COCCCN1C(=O)C(=O)/C(=C(/O)c2ccc(OC)cc2C)C1c1cccnc1 (configuration not stated) | 3% | 
18 | CN(Cc1ccco1)c1cc(-c2ccccc2Cl)ncn1 |  | 2.51 µM (active)
19 | COCCNC(=O)CCn1c(=O)oc2ccccc21 | -5.72% | 
20 | Cc1cccc(CNc2ccnc(-c3ccccc3C(F)(F)F)n2)c1 |  | 6.31 µM (active)
21 | C=CCn1c(SCC)nc2sc3c(c2c1=O)CCc1ccccc1-3 |  | 1.78 µM (active)

Row | Compound | activity, negative = inhibition | AC50
22 | CC(=O)Nc1ccc(NC(=O)Cn2c(-c3ccc(F)cc3)cnc2SCC(=O)Nc2c(C)cccc2C)cc1 | 1.9% | 
23 | Cc1ccc(SCCNC(=S)Nc2ccc(C)c(C)c2)cc1 |  | 11.2 µM (active)
24 | Cc1sc(NC(=O)/C=C/c2ccc(C(C)C)cc2)c(C#N)c1C | -4.52% | 
25 | CCCCc1c(O)nc(SCCN(C)C)n(-c2ccccc2)c1=O | 7.61% | 
26 | Cc1ccc(C)c(NC(=O)C2CC3c4ccccc4C2c2ccccc23)c1 (configuration not stated) | -5.49% | 
27 | N#Cc1c[nH]n2c(=O)c3c(nc12)CCCC3 | -18.5% | 
28 | CCOc1ccc(CC(C(N)=O)C(N)=O)cc1CN(C)C | -1.76% | 
29 | O=C(c1ccco1)N(CCC(c1ccccc1)c1ccco1)Cc1ccco1 (configuration not stated) |  | 14.1 µM (active)
30 | COc1cccc(C(=O)NNC2=CC(=O)CC(C)(C)C2)c1 | 1.45% | 
31 | O=C1Nc2ccccc2Nc2ncccc21 |  | 2.24 µM (active)
32 | COc1cccc(Nc2ncc3ncc(=O)n(C4CC4)c3n2)c1 |  | 0.631 µM (active)
33 | CCOC(=O)NNc1nncc2ccccc12 |  | 5.01 µM (active)
34 | C=CCn1c(C)c(C(C)=O)c(N2CCN(c3ccccc3)CC2)nc1=S | -17.6% | 
35 | COC(=O)[C@@]1(Cc2ccccc2)[C@H]2c3cc(C(=O)N4CCCC4)n(Cc4ccc(S(C)(=O)=O)cc4)c3C[C@H]2CN1C(=O)c1ccccc1 | -17% | 
36 | O=C(c1cc2sccc2n1Cc1ccccc1)N1CCN(c2nc3ccccc3s2)CC1 | -23.8% | 
37 | Cc1ccc(S(=O)(=O)N2CCN(C(=O)c3ccccc3)C2C(C)C)cc1 (configuration not stated) | -9.28% | 
38 | COc1ccc(C(=O)NC2CCN(C(=S)Nc3cccc(C)c3)CC2)cc1 | 7.46% | 
39 | Cc1cccc(C(=O)NNC(=O)C2CCCO2)c1 (configuration not stated) | -3.1% | 
40 | CN(CCCNC(=O)c1cccn2c(=O)c3ccccc3nc12)Cc1ccccc1 |  | 14.1 µM (active)
41 | CC(C)=C1C(=O)C(c2ccccc2)=C2CN3C(=O)N(CCc4ccccc4)C(=O)[C@]3(Cc3ccccc3)[C@H]21 | -14.9% | 
42 | CCOC(=O)c1[nH]c2cc(OC)c(OC)cc2c1NC(=O)c1nonc1C |  | 1 µM (active)

Row | Compound | activity, negative = inhibition | AC50
43 | COc1cccc(-c2cc(N(C)Cc3ccco3)ncn2)c1 |  | 0.794 µM (active)
44 | O=C(Nc1ccc(C(=O)Nc2ccc(C(=O)Nc3ccc(S(=O)(=O)O)c4cc(S(=O)(=O)O)cc(S(=O)(=O)O)c34)cc2)cc1)Nc1ccc(C(=O)Nc2ccc(C(=O)Nc3ccc(S(=O)(=O)O)c4cc(S(=O)(=O)O)cc(S(=O)(=O)O)c34)cc2)cc1 |  | 31.6 µM (active)
45 | O=C(CNC(=O)c1ccc([N+](=O)[O-])cc1)c1ccccc1 | -9.2% | 
46 | COc1ccc(C(=O)N2CCC3(CCN(Cc4cc(C(F)(F)F)cc(C(F)(F)F)c4)CC3)CC2)cc1 | -5.69% | 
47 | Cc1ccc(C(=O)COC(=O)c2ccc3c(c2)C(=O)N(c2cccc4ncccc24)C3=O)cc1C | -1.92% | 
48 | Cc1c(C(=O)O)nc(/C=C\C(=O)O)[nH]c1=O | -6.61% [at 11.4 µM] | 
49 | Cc1ccc(-n2nnnc2SCC(=O)NNC(=O)c2ccco2)c(C)c1 | -8.95% | 
50 | Cc1nc2ccccc2nc1SCC(=O)N1CCC(C)CC1 |  | 3.55 µM (active)
51 | CCCCNCCOCCOc1ccc(C)cc1[N+](=O)[O-] |  | 0.794 µM (active)
52 | C/C(CCN1CCCc2nc(C)c(C)cc21)=N\O[C@@H](C)c1cn([C@H](CO)Cc2ccccc2)nn1 | -5.46% [at 11.4 µM] and -2.73% [at 11.4 µM] | 
53 | CCN1C/C(=C\c2cccc(C)c2)c2nc3ccccc3c(C(=O)O)c2C1 | 5.47% | 
54 | COc1ccc(NC(=O)CSC2=NC(=O)CC(C)=N2)cc1 | -13.5% | 
55 | Cc1ccccc1-c1cncnc1NCc1ccccc1 |  | 12.6 µM (active)
56 | Cc1ccc(Nc2ncccc2C(=O)NCc2cccs2)c(C)c1 |  | 1 µM (active)
57 | Oc1cc2c(c(Cl)c1O)CCNC[C@H]2c1ccccc1 | -20.5% | 
58 | O=c1[nH]c(=O)c2nc3ccccc3nc2[nH]1 |  | 12.6 µM (active)
59 | O=C(O)C1(C(=O)O)CCN(S(=O)(=O)c2ccccc2)CC1 | 13.9% [at 2.29 µM] | 
60 | CN(C)c1ccc(-c2nc(NCCc3cnc[nH]3)c3ccccc3n2)cc1 |  | 0.631 µM (active)
61 | CCOC(=O)C1C(=O)NC(C)C1c1ccccc1 (configuration not stated) |  | 12.6 µM (active)
62 | Cc1ccc2occ(/C=C/C(=O)O)c(=O)c2c1 | -2.47% | 
